Common to all, as to experiment: qHTS profiling for inhibitors of Plasmodium falciparum proliferation (AID 504749); further: nearly all actives have a fitted effect of over 60% in size;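 on activity, negative = inhibition: 0% = DMSO vehicle and full inhibition = artemisinin control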
Common to all, as to settings: P. falciparum in erythrocytes, SYBR Green DNA, 72 h; series mostly up to 28.7 µM

The subject of one assay is CP286. A digest of the protocol:
(§1)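 Three-day growth assay of blood-stage parasites in erythrocytes (0.3% parasitemia, 2.5% hematocrit) at 37 C, 5% CO2, quantified by SYBR Green DNA staining after overnight detergent lysis.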

The next assay concerns CP291. A digest of the protocol:
as §1

In a further assay the test system is CP297. An outline of the steps:
as §1

Another assay relates to CP305. An outline of the steps:
as §1

A further assay has as its system CP315. A digest of the protocol:
as §1

The next assay has as its system CP325. A digest of the protocol: as §1
Another assay has as its system CP329. A digest of the protocol: as §1
In the next assay the test system is CP335. A digest of the protocol: as §1
A further assay concerns DFO2036. An outline of the steps: as §1
The subject of another assay is DIV14. An outline of the steps: as §1

This note sets out measurements from PubChem BioAssay (NCATS).

Results filed as inconclusive are left out. A number with no mark means an inactive call. The source made the active and inactive calls. The call rests on the fitted dose curve; in most records, active means well fitted inhibition curve with a large enough effect; inconclusive means small, poorly fitted or top-dose-only effect; inactive means flat fitted curve, though single readings scatter.
Potency means the concentration at half of the fitted maximal effect.

`COc1c2c(cc3c1OCO3)CCN(C)C2`: the Potency entry in the assay with CP286, in the assay on CP291, in the assay on CP297, with CP305, in the assay on CP315 and in the assay on CP325 was “inactive” throughout. Also, the Potency result in the assay on CP329, in the assay on CP335, with DFO2036 and in the assay with DIV14 was “inactive” each time.

Turning to `O=C1CN=C(c2ccccc2)c2cc([N+](=O)[O-])ccc2N1`, the Potency result in the assay on CP286, in the assay with CP291, with CP297, in the assay with CP305, in the assay with CP315 and in the assay with CP325 was “inactive” in each case. Also, the Potency result with CP329, in the assay on CP335 and in the assay on DFO2036 was “inactive” in each case.

On to `O=C1OC(c2ccc(O)c(S(=O)(=O)O)c2)(c2ccc(O)c(S(=O)(=O)O)c2)c2c(Br)c(Br)c(Br)c(Br)c21`, for which the Potency entry in the assay with CP286, in the assay with CP291, in the assay with CP297, in the assay with CP305, in the assay with CP315 and with CP325 was “inactive” in each case. The Potency entry in the assay with CP329, in the assay on CP335, with DFO2036 and in the assay on DIV14 was “inactive” each time.

`O=c1[nH]oc2c1CCNC2`: the Potency result with CP286, with CP291, with CP297, in the assay with CP305, in the assay on CP315 and in the assay on CP325 was “inactive” throughout. The Potency result in the assay on CP329, in the assay on CP335, in the assay on DFO2036 and in the assay with DIV14 was “inactive” in each case.

As to `O=c1oc2ccccc2c(O)c1Cc1c(O)c2ccccc2oc1=O`, the Potency entry in the assay on CP286, in the assay on CP291, in the assay with CP297, with CP305, in the assay on CP315 and in the assay with CP325 was “inactive” in each case. For the same molecule, the Potency entry with CP329, with CP335, in the assay on DFO2036 and with DIV14 was “inactive” throughout.

Turning to `CCCCCCC(=O)CCCCCC/C=C/C[C@@H](O)[C@H](O)[C@@](N)(CO)C(=O)O`, the Potency result in the assay on CP286, in the assay with CP291, in the assay on CP297, in the assay on CP305, in the assay with CP315 and in the assay with CP325 was “inactive” in each case. Moreover, the Potency entry in the assay on CP329, in the assay on CP335, in the assay on DFO2036 and in the assay on DIV14 was “inactive” throughout.

Take `CCCCC/C=C\C/C=C\C/C=C\C/C=C\CCCC(=O)NCC(=O)O`: the activity, negative = inhibition was 0.0979% [at 2.67 µM] in the assay with CP286; -4.76% [at 2.67 µM] with CP291; -4.97% [at 2.67 µM] in the assay on CP297; 3.97% [at 2.67 µM] in the assay with CP305; -5.37% [at 2.67 µM] in the assay with CP315; 2.88% [at 2.67 µM] in the assay with CP325. In addition, the activity, negative = inhibition with CP329 was 5.14% [at 2.67 µM]; in the assay with CP335, 3% [at 2.67 µM]; in the assay with DFO2036, 8.68% [at 2.67 µM]; in the assay with DIV14 it was 7.6% [at 2.67 µM].

For the molecule `NC(=O)c1cc([N+](=O)[O-])cc([N+](=O)[O-])c1`, the Potency entry with CP286, in the assay with CP291, in the assay with CP297, in the assay with CP305 and in the assay on CP315 was “inactive” throughout.

As to `COP(=S)(OC)Oc1ccc(S(=O)(=O)N(C)C)cc1`, the Potency entry with CP286, with CP291, with CP297, with CP305, in the assay on CP315 and in the assay on CP325 was “inactive” throughout. For the same molecule, the Potency result in the assay on CP329, in the assay on CP335, in the assay on DFO2036 and in the assay with DIV14 was “inactive” in each case.

Turning to `CN1C(=O)COc2c(C(=O)NC3CN4CCC3CC4)cc(Cl)cc21` (centres undefined), the Potency result with CP286, in the assay with CP291, in the assay on CP297, with CP305, with CP315 and in the assay with CP325 was “inactive” each time. In addition, the Potency entry in the assay on CP329, in the assay with CP335, with DFO2036 and in the assay with DIV14 was “inactive” each time.

With `COc1ccc2c(c1)C13CCCC[C@@H]1C(C2)N(C)CC3` (some centres undefined), the Potency result with CP286, with CP297, in the assay with CP305, with CP315, in the assay with CP325 and in the assay on CP329 was “inactive” each time. In addition, the Potency entry in the assay with DFO2036 is “inactive”. The Potency with DIV14 is 2.69 µM (active).

For `CN1C(=O)CCS(=O)(=O)C1c1ccc(Cl)cc1` (centres undefined), the Potency result with CP286, with CP291, in the assay with CP297, in the assay with CP305, with CP315 and in the assay on CP325 was “inactive” throughout. Also, the Potency result in the assay on CP329, in the assay on CP335, with DFO2036 and in the assay with DIV14 was “inactive” throughout.

In the case of `Clc1cccc(SC2CCNCC2)n1`, the Potency entry in the assay on CP286, with CP297, with CP305, in the assay with CP315, in the assay on CP325 and with CP329 was “inactive” throughout. Further, the Potency result in the assay with CP335, with DFO2036 and in the assay on DIV14 was “inactive” throughout.

Regarding `CCC1(c2ccccc2)C(=O)N(COC)C(=O)N(COC)C1=O`, the Potency entry with CP286, in the assay with CP291, in the assay with CP297, in the assay on CP305, in the assay on CP315 and in the assay with CP325 was “inactive” throughout. For the same molecule, the Potency result in the assay on CP329, in the assay on CP335, in the assay with DFO2036 and in the assay with DIV14 was “inactive” in each case.

Turning to `C=CCN1C[C@H](C)N([C@H](c2ccc(C(=O)N(CC)CC)cc2)c2cccc(OC)c2)C[C@H]1C`, the Potency result in the assay on CP291, in the assay on CP305, in the assay on CP315, in the assay with CP325 and in the assay with CP329 was “inactive” throughout.

Turning to `Nc1ccccc1C(=O)O`, the Potency result in the assay with CP286, with CP291, in the assay with CP297, with CP305, in the assay on CP315 and with CP325 was “inactive” throughout. Moreover, the Potency result with CP329, in the assay with CP335, in the assay on DFO2036 and in the assay on DIV14 was “inactive” throughout.

As to `CN1C(=O)NC(=O)C(C)(C2=CCCCC2)C1=O` (centres undefined), the Potency result in the assay with CP286, with CP291, with CP297, with CP305, in the assay with CP315 and with CP325 was “inactive” throughout. Further, the Potency result in the assay with CP329, with CP335, in the assay with DFO2036 and with DIV14 was “inactive” throughout.

For the molecule `O=C1c2ccccc2C(=O)c2ccccc21`, the Potency result in the assay with CP286, with CP291, with CP297, in the assay on CP315, in the assay on CP325 and in the assay with CP329 was “inactive” throughout. In addition, the Potency entry in the assay on DFO2036 is “inactive”.

Consider `COC1CC(=C(c2cccs2)c2cccs2)C[N+](C)(C)C1` (centres undefined), for which the values for the Potency with CP286, with CP335 and with DFO2036 were 11.2 µM (active), 6.01 µM (active) and 5.62 µM (active), respectively.

In the case of `CC(C)NC(C)C`, the Potency entry in the assay with CP286, with CP291, in the assay on CP297, in the assay on CP305, in the assay on CP325 and with CP329 was “inactive” each time. For the same molecule, the Potency entry in the assay with DFO2036 and in the assay with DIV14 was “inactive” throughout.

Regarding `O=C1c2ccccc2C(=O)C1C(=O)C(c1ccccc1)c1ccccc1`, the Potency result in the assay with CP286, in the assay with CP291, in the assay on CP297, with CP305, in the assay with CP315 and in the assay with CP325 was “inactive” throughout. The Potency result with CP329, in the assay with CP335, in the assay on DFO2036 and in the assay with DIV14 was “inactive” each time.

For the molecule `c1ccc2c(c1)sc1ccccc12`, the Potency result with CP286, in the assay with CP291, with CP297, in the assay with CP305, with CP315 and with CP325 was “inactive” throughout. Also, the Potency entry with CP329, in the assay on CP335, in the assay with DFO2036 and with DIV14 was “inactive” throughout.
